Results on 8 molecules are retold here after PubChem BioAssay.

A short description of assay [1]: viability loss in pontine glioma line – cell-based, SU-DIPG-XVII, MIPE5.0, CellTiter-Glo, qHTS, dose response (AID 1347060).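 On AC50: cells exposed to compound for 48 hours before viability readout.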 The settings on record: CellTiter-Glo ATP luminescence. In general terms: In ATP-based viability assays light output follows the ATP content of the culture.
The nature of assay [2]: viability loss in pontine glioma line – cell-based, JHH-DIPG-1, MIPE4.0, CellTiter-Glo, qHTS, dose response (AID 1347062; cut-off not given, nearly all actives have AC50 up to about 27 µM;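 on AC50: cells exposed to compound for two days before readout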). The settings on record: JHH-DIPG-1 viability, CellTiter-Glo ATP luminescence.
The nature of assay [3]: viability loss in pontine glioma line – cell-based, SU-DIPG-IV, MIPE4.0, CellTiter-Glo, qHTS, dose response (AID 1347063; cut-off not given, nearly all actives have AC50 up to about 30 µM;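 further: compound exposure lasted 48 hours before the viability readout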). The settings on record: CellTiter-Glo ATP luminescence.
Assay [4] can be described thus: viability loss in pontine glioma line – cell-based, SU-DIPG-XIII, MIPE5.0, CellTiter-Glo, qHTS, dose response (AID 1347064; cut-off not given, nearly all actives have AC50 up to about 23 µM;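 on AC50: cells exposed to compound for 48 hours before the viability read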). The settings on record: CellTiter-Glo ATP luminescence.
Assay [5] is described as follows: viability loss in pontine glioma line – cell-based, SU-DIPG-XXV, MIPE5.0, CellTiter-Glo, qHTS, dose response (AID 1347065).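 Further: cells exposed to compound for 48 hours before ATP readout.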 The settings on record: CellTiter-Glo ATP luminescence.
Assay [6] in a line: growth inhibition of DIPG cells – cell-based, MIPE4.0 library, CellTiter-Glo luminescence, qHTS (AID 1347066; cut-off not given, nearly all actives have AC50 up to about 30 µM;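 further: cells exposed to compound for 48 hours before readout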). The settings on record: SU-DIPG-VI viability, CellTiter-Glo ATP luminescence.
Assay [7] can be described thus: JHH-DIPG-1 glioma cell viability, MIPE5.0 library, CellTiter-Glo luminescence, qHTS (AID 1347067).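 Further: cells exposed to compound for 48 hours before readout.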 The settings on record: JHH-DIPG-1 glioma viability, CellTiter-Glo ATP luminescence.
The nature of assay [8]: growth inhibition of DIPG cells – cell-based, MIPE5.0 library, qHTS (AID 1347068; cut-off not given, nearly all actives have IC50 up to about 30 µM). The settings on record: SU-DIPG-XXV viability.
Assay [9] in a line: viability loss with induced miR-34 in A549 – imaging, A549 dox-inducible miR-34, nuclei and caspase counts, primary screen (AID 1347080;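 active means compounds whose cell count with miR-34 switched on is under 0.7 times the count with it off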). The settings on record: A549 miR-34 inducible, Hoechst nuclei count, 48 h.
A short description of assay [10]: MELAS cybrid and Rieske KO viability enhancers – cell-based, MELAS cybrids, Rieske KO mouse fibroblasts, CellTiter-Glo, primary screen (AID 1508586;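 active means mean z-score across replicates of 1.96 or higher in either the MELAS or the Rieske mutant cell line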;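 further: z relative to plate mean and SD of compound and empty wells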). The settings on record: low glucose.

Structures are written as SMILES. Inconclusive results are not listed. Active and inactive are the calls of the source. Unless noted, cut-off not given; nearly all actives show AC50 up to about 26 µM.

With `CC1(C)Cc2c(sc(NC(=S)NC(=O)c3ccccc3)c2C(=O)O)CO1`, the outcome in assay [1], in [2], in assay [3], in assay [4], in [5] and in assay [6] was inactive. For the same molecule, the result in assay [7] and in [8] was inactive.

As to `CCc1cnn2c(NCc3ccc[n+]([O-])c3)cc(N3CCCC[C@H]3CCO)nc12`, the AC50 was 0.0372 µM (active) in [1]; 0.0235 µM (active) in [2]; 0.0187 µM (active) in [3]; 0.0372 µM (active) in assay [4]; 0.0295 µM (active) in [5]; 0.0417 µM (active) in assay [7]. In addition, in assay [6], the result was inactive.

Regarding `O=C(O)CCCCCC(=O)NN=C1CCCC1`, the result in [1], in assay [2], in [3], in [4], in assay [5] and in [6] was inactive. For the same molecule, the outcome in [7] and in assay [8] was inactive.

For the molecule `O=C(O)[C@H](CC(=O)N1C[C@H]2CCCC[C@H]2C1)Cc1ccccc1`, the outcome in assay [1], in assay [2], in assay [3], in assay [4], in assay [5] and in assay [6] was inactive. The outcome in assay [7] and in assay [8] was inactive.

On to `Cc1nc(NC(=O)N2CCC[C@H]2C(N)=O)sc1-c1csc(C(C)(C)C)n1`, for which the AC50 was 11.8 µM (active) in [1]; 4.69 µM (active) in [2]; 2.96 µM (active) in assay [3]; 7.42 µM (active) in [4]; 4.68 µM (active) in assay [5]; 9.35 µM (active) in [6].

For `CCCCOc1ccc(C(=O)Nc2ccc(F)cc2F)cc1`, the result in [1], in assay [2], in assay [3], in [4], in [5] and in assay [6] was inactive. In addition, the call in assay [7] and in assay [8] was inactive. Besides, the fold change in assay [9] (stronger effect = lower value, cell number ratio, induced over uninduced) is 0.889 (inactive); in [9] (measured here: relative caspase fold change +Dox/-Dox), 0.917. Moreover, the cell count in assay [9] (measured here: total cells with miR-34 induction, stronger effect = lower value) came to 9070; in assay [9] (measured here: total cells without miR-34 induction), 10200. Moreover, the z-score in assay [10] (MELAS cybrid survival, CellTiter-Glo 48 h, stronger effect = higher value) is -0.373 (inactive); in [10] (Rieske KO mouse fibroblast survival, CellTiter-Glo 72 h) it was 0.589.

Regarding `C[C@H](NC(=O)/C(C#N)=C/c1cccc(Br)n1)c1ccccc1`, the AC50 in assay [1] was 7.42 µM (active); in assay [2] it was 9.35 µM (active); in [3], 7.43 µM (active); in [4] it was 7.42 µM (active); in assay [5], 3.72 µM (active); in assay [6] it was 14.8 µM (active). The AC50 in [7] is 9.34 µM (active).

In the case of `NC1=N[C@H]2[C@H](CS[C@H]2CCCCC(=O)O)N1`, the outcome in [1], in [2], in assay [3], in [4], in assay [5] and in [6] was inactive. Besides, in [7], the molecule was called inactive.

A word on the AC50: it is the concentration at which the activity in the assay is half-maximal.
